The nature of test [1]: qHTS assay to identify small molecule antagonists of the glucocorticoid receptor (GR) signaling pathway - cell viability counter screen (AID 720693). Note: nearly all actives have a fitted effect of over 55% in size. Note: potency is the fitted concentration of half-maximal effect. A general note: In qHTS, concentration-response curves come from the screen itself.
Test [2] is described as follows: qHTS assay for identifying genotoxic compounds that show differential cytotoxicity against isogenic chicken DT40 cell lines with known DNA damage response pathways - wild type cell line (AID 743012). Note: nearly all actives have a fitted effect of over 60% in size. Note: potency is the fitted concentration of half-maximal effect. The method, boiled down: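 Luminescent ATP viability signal (CellTiter-Glo, 30 min RT) recorded after wild type DT40 cells were incubated with compounds for 40 h at 37 C/5% CO2.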

The nature of test [3]: qHTS assay for identifying genotoxic compounds that show differential cytotoxicity against isogenic chicken DT40 cell lines with known DNA damage response pathways - Rev3 mutant cell line (AID 743014). Note: nearly all actives have a fitted effect of over 55% in size. Note: potency is the fitted concentration of half-maximal effect.
A short description of test [4]: qHTS assay for identifying genotoxic compounds that show differential cytotoxicity against isogenic chicken DT40 cell lines with known DNA damage response pathways - Rad54/Ku70 mutant cell line (AID 743015). Note: nearly all actives have a fitted effect of over 60% in size. Note: potency is the fitted concentration of half-maximal effect.
The nature of test [5]: qHTS assay to identify small molecule antagonists of the androgen receptor (AR) signaling pathway - cell viability counter screen (AID 743033; note: nearly all actives have a fitted effect of over 45% in size; note: potency is the fitted concentration of half-maximal effect).
Test [6] deals with Androgen receptor (Homo sapiens) (UniProt P10275). As to the kind of experiment: qHTS assay to identify small molecule agonists of the androgen receptor (AR) signaling pathway using the MDA cell line (AID 743040; note: nearly all actives have a fitted effect of over 20% in size). The method, boiled down: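 Luciferase read-out, ONE-Glo, 30 min RT. Cells: MDA-kb2 AR-luc, MMTV promoter with AR and GR response elements. Compound exposure 16 h, 37C, 0% CO2, after 5 h pre-incubation. qHTS agonist mode.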

A short description of test [7]: qHTS assay to identify small molecule antagonists of the androgen receptor (AR) signaling pathway using the MDA cell line - cell viability counter screen (AID 743041; note: nearly all actives have a fitted effect of over 45% in size; note: potency is the fitted concentration of half-maximal effect). The method, boiled down:
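Cytotoxicity counter screen: MDA-kb2 AR-luc cells, compound + R1881, 16 h, 37C, 0% CO2; CellTiter-Fluor added at 15.5 h, fluorescence read after 30 min.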

The nature of test [8]: qHTS assay to identify small molecule antagonists of the thyroid receptor (TR) signaling pathway (AID 743065). Note: nearly all actives have a fitted effect of over 55% in size. Note: potency is the fitted concentration of half-maximal effect. The method, boiled down: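 GH3.TRE-Luc rat pituitary cells (two TREs driving luciferase) were dosed with compound, then stimulated with 1 nM T3 (final) for 23.5 h at 37 C. ONE-Glo luminescence was the read-out, with CellTiter-Fluor fluorescence as the cytotoxicity counter-screen.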

Test [9] deals with thyroid hormone receptor (rat, GH3 cells). The test is described as follows: qHTS assay to identify small molecule agonists of the thyroid receptor (TR) signaling pathway (AID 743066; calls by dose curve).
Test [10] can be described thus: qHTS assay to identify small molecule antagonists of the estrogen receptor alpha (ER-alpha) signaling pathway - cell viability counter screen (AID 743074; calls by dose curve;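 note: HEK293 cells carrying ER-alpha-UAS-bla reporter stimulated with 17beta-estradiol; nearly all actives have a fitted effect of over 45% in size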; note: potency is the fitted concentration of half-maximal effect).
Test [11] deals with Estrogen receptor (Homo sapiens) (UniProt P03372). The test is described as follows: qHTS assay to identify small molecule agonists of the estrogen receptor alpha (ER-alpha) signaling pathway (AID 743075; calls by dose curve; note: potency is the fitted concentration of half-maximal effect). The note with it: HEK293 ER-alpha-UAS-bla, beta-lactamase FRET ratio, 18 h; activation: at 70.1 µM (top of the series).
Test [12] is described as follows: qHTS assay to identify small molecule antagonists of the estrogen receptor alpha (ER-alpha) signaling pathway using the BG1 cell line (AID 743080; calls by dose curve;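 note: BG1 cells stimulated with 17beta-estradiol alongside compound; nearly all actives have a fitted effect of over 25% in size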; note: potency is the fitted concentration of half-maximal effect). The method, boiled down:
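Luciferase inhibition measured with ONE-Glo after 30 min at RT in BG1Luc4E2 cells given test compounds and 17beta-estradiol for 21.5 h at 37 C; CellTiter-Fluor viability read in the same wells beforehand.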

Test [13] can be described thus: qHTS assay to identify small molecule antagonists of the estrogen receptor alpha (ER-alpha) signaling pathway using the BG1 cell line - cell viability counter screen (AID 743081).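 Note: compound given together with 17beta-estradiol as the ER stimulus; nearly all actives have a fitted effect of over 45% in size.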 Note: potency is the fitted concentration of half-maximal effect.
The next test has as its target Aromatase (Homo sapiens) (UniProt P11511). The test is described as follows: qHTS assay to identify aromatase inhibitors (AID 743083). Note: nearly all actives have a fitted effect of over 55% in size. Note: potency is the fitted concentration of half-maximal effect.
The target of test [14] is Androgen receptor (Homo sapiens) (UniProt P10275). The test is described as follows: qHTS assay to identify small molecule antagonists of the androgen receptor (AR) signaling pathway (AID 743035; active = well fitted inhibition curve with a large enough effect in the signal ratio in the repeat runs, not every such curve was filed as active; the % refers to the signal ratio; note: potency is the fitted concentration of half-maximal effect). In a few lines: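 Quantitative HTS of the Tox21 10K library used HEK293 AR-UAS-bla cells stimulated with R1881 alongside compound for 16 h at 37C, followed by beta-lactamase FRET detection (LiveBLAzer B/G, 2 h, RT).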

Test [15] has the same target. The test is described as follows: qHTS assay to identify small molecule agonists of the androgen receptor (AR) signaling pathway (AID 743036; active = well fitted activation curve with a large enough effect in the signal ratio in the repeat runs, with a control signal flat, not every such curve was filed as active; the % refers to the signal ratio). The method, boiled down:
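HEK293 cells stably carrying a UAS-driven beta-lactamase reporter (GeneBLAzer AR-UAS-bla-GripTite) were plated at 2,000 cells/well, rested 4 h at 37C, then exposed to compounds in DMSO for 16 h. LiveBLAzer B/G FRET substrate was added for 2 h at room temperature; fluorescence read.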

Test [16] in a line: qHTS assay to identify small molecule antagonists of the thyroid receptor (TR) signaling pathway - cell viability counter screen (AID 743064). Note: nearly all actives have a fitted effect of over 50% in size. Note: potency is the fitted concentration of half-maximal effect. In a few lines: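 GH3.TRE-Luc rat pituitary cells carrying a TRE-luciferase reporter were treated with compound plus 1 nM T3 (final) for 23.5 h at 37 °C. Viability was then read in the same wells by CellTiter-Fluor fluorescence after a further 30 min.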

The target of test [17] is Estrogen receptor (Homo sapiens) (UniProt P03372). The test is described as follows: qHTS assay to identify small molecule agonists of the estrogen receptor alpha (ER-alpha) signaling pathway using the BG1 cell line (AID 743079). Note: nearly all actives have a fitted effect of over 20% in size. Conditions: BG1Luc4E2 cells, ERE-luciferase agonist, 22 h; at 70.3 µM (top of the series).
Test [18] has as its target Androgen receptor (Homo sapiens) (UniProt P10275). The test is described as follows: qHTS assay to identify small molecule antagonists of the androgen receptor (AR) signaling pathway using the MDA cell line (AID 743042; note: nearly all actives have a fitted effect of over 55% in size; note: potency is the fitted concentration of half-maximal effect). In a few lines:
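MDA-kb2 breast carcinoma cells carrying MMTV-luciferase (AR/GR responsive) were co-treated with compounds and the agonist R1881 for 16 h at 37C. Inhibition read as ONE-Glo luminescence; CellTiter-Fluor fluorescence measured in parallel for cytotoxicity.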

Test [19] concerns the target Estrogen receptor (Homo sapiens) (UniProt P03372). The test is described as follows: qHTS assay to identify small molecule antagonists of the estrogen receptor alpha (ER-alpha) signaling pathway (AID 743069; active = well fitted curve in the direction sought with a large enough effect in the signal ratio in the repeat runs, not every such curve was filed as active; the % refers to the signal ratio). The method, boiled down: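 Beta-lactamase FRET fluorescence is read after 2 hr at room temperature with LiveBLAzer B/G substrate. Before that, ER-alpha-bla HEK293 cells sit 4 hr after plating, then receive compound plus 17beta-estradiol and incubate 18 hr at 37C.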

“And” between values parts separate entries of the source, which are not always exact repeats. Equal entries are not always repeated. Inconclusive results are not listed. The source holds several records for some structures; these can differ, active in one and inactive in another. The source made the active and inactive calls. Unless noted, calls come from the whole dose curve; as a rule, active = well fitted curve in the direction sought with a large enough effect in the repeat runs; inconclusive = weak or mixed curves; inactive = no such curve, though single readings can be large; an effect the other way counts as inactive or inconclusive.
% is set by controls: 0 for no effect and ±100 for the full control effect.

Sequence of Androgen receptor (Homo sapiens) (P10275 whole entry, looked up): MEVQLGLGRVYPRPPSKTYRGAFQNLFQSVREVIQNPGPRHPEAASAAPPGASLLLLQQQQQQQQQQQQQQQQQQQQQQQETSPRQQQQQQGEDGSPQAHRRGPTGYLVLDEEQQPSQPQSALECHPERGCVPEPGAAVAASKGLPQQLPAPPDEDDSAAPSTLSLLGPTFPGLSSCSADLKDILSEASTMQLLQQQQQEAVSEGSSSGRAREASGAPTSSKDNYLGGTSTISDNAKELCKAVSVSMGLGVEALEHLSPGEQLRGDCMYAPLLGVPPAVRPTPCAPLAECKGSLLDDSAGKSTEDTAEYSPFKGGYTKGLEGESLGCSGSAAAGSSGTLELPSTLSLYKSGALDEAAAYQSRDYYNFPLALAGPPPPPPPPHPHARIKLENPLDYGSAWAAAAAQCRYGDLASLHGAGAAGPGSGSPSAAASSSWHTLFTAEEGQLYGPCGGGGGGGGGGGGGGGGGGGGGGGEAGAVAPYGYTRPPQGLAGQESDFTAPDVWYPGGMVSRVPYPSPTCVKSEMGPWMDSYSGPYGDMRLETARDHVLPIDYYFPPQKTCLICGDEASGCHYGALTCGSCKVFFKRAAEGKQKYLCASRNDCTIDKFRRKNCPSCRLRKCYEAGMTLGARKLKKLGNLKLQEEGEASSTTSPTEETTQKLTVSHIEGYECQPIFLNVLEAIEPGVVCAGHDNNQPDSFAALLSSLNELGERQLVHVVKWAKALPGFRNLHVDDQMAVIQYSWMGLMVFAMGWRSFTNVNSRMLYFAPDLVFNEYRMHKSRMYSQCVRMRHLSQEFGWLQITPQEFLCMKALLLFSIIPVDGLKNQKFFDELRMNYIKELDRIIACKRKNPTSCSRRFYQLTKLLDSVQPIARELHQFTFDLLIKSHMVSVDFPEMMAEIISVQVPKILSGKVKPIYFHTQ
Sequence of Aromatase (Homo sapiens) (P11511 whole entry, looked up): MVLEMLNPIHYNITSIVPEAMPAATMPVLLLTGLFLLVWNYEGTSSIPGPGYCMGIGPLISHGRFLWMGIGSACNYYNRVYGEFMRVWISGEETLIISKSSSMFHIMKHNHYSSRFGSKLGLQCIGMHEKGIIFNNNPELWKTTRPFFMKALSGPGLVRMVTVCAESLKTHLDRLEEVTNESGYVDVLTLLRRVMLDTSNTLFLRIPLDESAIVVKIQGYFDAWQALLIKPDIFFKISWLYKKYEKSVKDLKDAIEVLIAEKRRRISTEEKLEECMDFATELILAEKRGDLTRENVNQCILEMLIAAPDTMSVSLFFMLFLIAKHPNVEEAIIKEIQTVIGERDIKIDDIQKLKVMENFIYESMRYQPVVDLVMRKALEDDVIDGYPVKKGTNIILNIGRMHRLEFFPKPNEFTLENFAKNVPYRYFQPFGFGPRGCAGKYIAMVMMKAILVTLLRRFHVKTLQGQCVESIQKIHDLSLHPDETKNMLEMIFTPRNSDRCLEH
Sequence of Estrogen receptor (Homo sapiens) (P03372 whole entry, looked up): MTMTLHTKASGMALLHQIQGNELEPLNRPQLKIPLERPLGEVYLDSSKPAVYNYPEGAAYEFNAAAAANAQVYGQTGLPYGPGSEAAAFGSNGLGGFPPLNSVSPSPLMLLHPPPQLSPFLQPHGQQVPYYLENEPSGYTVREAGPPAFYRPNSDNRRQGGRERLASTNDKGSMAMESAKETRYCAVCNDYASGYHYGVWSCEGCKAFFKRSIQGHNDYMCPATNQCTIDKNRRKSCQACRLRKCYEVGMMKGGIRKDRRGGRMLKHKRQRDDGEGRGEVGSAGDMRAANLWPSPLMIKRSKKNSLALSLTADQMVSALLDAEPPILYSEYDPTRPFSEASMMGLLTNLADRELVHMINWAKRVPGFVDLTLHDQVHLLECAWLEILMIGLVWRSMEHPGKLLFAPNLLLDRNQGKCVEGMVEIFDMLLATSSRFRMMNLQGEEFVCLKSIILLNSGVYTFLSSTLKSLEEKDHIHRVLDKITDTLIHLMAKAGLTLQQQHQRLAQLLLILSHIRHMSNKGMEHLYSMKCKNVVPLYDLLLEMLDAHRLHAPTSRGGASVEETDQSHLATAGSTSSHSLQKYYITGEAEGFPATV

As to `Cc1c(C)c2c(c(C)c1O)CCC(C)(COc1ccc(CC3SC(=O)NC3=O)cc1)O2` (configuration not stated), the Potency entry in test [1], in test [6], in [7], in test [9], in test [10] and in test [11] was “inactive” in each case. In addition, in test [13], the Potency entry was “inactive”. The Potency in [2] was 10.6 µM (active) and 17.2 µM (active); in test [3] it was 26.6 µM (active) and 15.4 µM (active); in test [4], 10.6 µM (active) and 24.3 µM (active); in test [5], “inactive and 24.5 µM (active)”; in test [8] it was 13.3 µM (active) and 24.3 µM (active); in [12] it was 23.7 µM (active). In addition, the Potency in the test with Aromatase (Homo sapiens) was 29.8 µM (active) and 61.1 µM (active).

In the case of `O=C(O)c1ccc(Cl)c(Cl)c1`, the Potency result in test [1], in [2], in test [3], in test [4], in test [5] and in test [14] was “inactive” throughout. In addition, the Potency result in [15], in test [6], in [7], in test [16], in test [8] and in test [9] was “inactive” in each case. Besides, the Potency entry (in [10]; in [11]; in test [12]; in test [13]; with Aromatase (Homo sapiens)) was “inactive” in each case. Besides, the activation in test [17] is -5.68% (inactive).

As to `NNc1nc(-c2ccc([N+](=O)[O-])cc2)cs1`, the Potency in [1] was 43.6 µM (active); in [2] it was 6.11 µM (active); in [3] it was 1.72 µM (active); in test [4], 4.33 µM (active); in test [5], 30.9 µM (active); in [14] it was 24.5 µM (active). The Potency was 61.1 µM (active) in test [7]; 48.6 µM (active) in test [18]; 68.6 µM (active) in [16]; 30.6 µM (active) in [8]; 15.5 µM (active) in test [10]; 54.5 µM (active) in test [13]. Further, the Potency with Aromatase (Homo sapiens) is 43.3 µM (active). For the same compound, the Potency entry in [6], in test [9] and in test [11] was “inactive” in each case.

Regarding `CN1CCC(Nc2ncc3ncnc(Nc4ccc(F)c(Cl)c4)c3n2)CC1`, the Potency result in test [1], in [5], in test [6], in test [18] and in test [10] was “inactive” each time. Further, the Potency was 13.3 µM (active) in test [2]; 23.7 µM (active) in test [3]; 21.1 µM (active) in test [4]; 11.9 µM (active) in [16]; 9.44 µM (active) in test [8].

As for `Oc1cc2ccccc2c2ccccc12`, the Potency in test [1] was 17.4 µM (active); in test [2] it was 1.22 µM (active); in test [3] it was 1.72 µM (active); in test [4], 1.09 µM (active); in test [5], 9.77 µM (active); in [7], 27.3 µM (active). The Potency in test [18] is 13.7 µM (active); in [16] it was 10.9 µM (active); in test [8], 10.9 µM (active); in test [10], 11 µM (active); in test [11] it was 24.5 µM [fluorescent] (active); in the test with Aromatase (Homo sapiens) it was 6.86 µM (active). In addition, in test [6], the Potency entry is “inactive”.

As for `C[C@H]1[C@H]2CC[C@H]3[C@@H]4CC=C5C[C@@H](N(C)C)CC[C@]5(C)[C@H]4CC[C@]23CN1C`, the Potency result in test [1], in [5], in test [15], in [6], in test [7] and in [16] was “inactive” in each case. Further, the Potency entry (in test [8]; in test [9]; in [10]; in the test with Aromatase (Homo sapiens)) was “inactive” in each case. Further, the Potency in [2] was 15 µM (active); in [3] it was 11.9 µM (active); in test [4] it was 16.8 µM (active).

Turning to `CCCCN1CCCC[C@H]1C(=O)Nc1c(C)cccc1C`, the Potency result in test [1], in test [2], in test [3], in test [4], in test [5] and in [15] was “inactive” throughout. The Potency result in [6], in test [7], in test [16], in test [8], in test [9] and in test [19] was “inactive” in each case. Besides, the Potency result (in test [10]; in test [11]; in [12]; in [13]; with Aromatase (Homo sapiens)) was “inactive” in each case. The activation in test [17] was -9.26% (inactive).

The values are drawn from PubChem BioAssay (Tox21).
